Many of the other results were omitted from the sample, so hits are more common in it than they were.
Dicer processing: human Dicer pre-microRNA cleavage inhibition; Q9UPY3; cat-ELCCA pre-miR-21 Dicer processing, chemiluminescence; active compounds read high; z-score at 25 µM; 47,000 tested, 6% active; AID 1347074; in the data active = z-score above about 3, passing the limit was not always enough;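 also: plate controls were vehicle for no effect and no enzyme for full effect; higher signal means more uncleaved substrate so more Dicer inhibition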
Active calls of the source: *.

How did O=C(c1cn(CCOc2ccccc2F)c2ccccc12)C1CC1 do in these assays?
Dicer processing: 1.9

What do the screens show for `Cc1n[nH]c(C)c1Sc1n[nH]c(=O)[nH]c1=O`?
Dicer processing: 1.3

What do the screens show for `CSc1c(C#N)c(N)nc2sc(C(=O)c3ccc(F)c(F)c3)c(N)c12`?
Dicer processing: -3.9

How did COc1ccc(S(=O)(=O)Nc2ncccc2C)c(C)c1C do in these assays?
Dicer processing: 0.47

Results for CC1=C(C(=O)OC2CCCCC2)C(c2ccccn2)C2=C(CC(c3ccccc3)CC2=O)N1 (stereo not given) ?
Dicer processing: 0.33

What do the screens show for `Cc1cccc(Cn2c(=O)oc3ccc(C)cc32)c1`?
Dicer processing: -0.24

What do the screens show for `O=C(Nc1cc(Cl)ccc1O)C1CC(c2cccc(Br)c2)=NO1` (stereo not given)?
Dicer processing: 3*

Results for C#Cc1cccc(N2C(=O)c3cc(Cl)c(Cl)cc3C2=O)c1 ?
Dicer processing: 0.21

Results for CCCCCn1c(C2CC(=O)N(c3ccccc3)C2)nc2ccccc21 (stereo not given) ?
Dicer processing: 5.3*

How did Cc1cc(Oc2ccccc2F)nc(N)n1 do in these assays?
Dicer processing: 0.15

Results for Cn1c(SCC(=O)c2c[nH]c3ccccc23)nnc1-c1ccco1 ?
Dicer processing: 1.8

What do the screens show for `CCOc1ccc(C2C(C(=O)OC(C)C)=C(C)NC3=C2C(=O)CC(c2ccc(OC)cc2)C3)cc1` (stereo not given)?
Dicer processing: 0.91

How did CN(C)CCCN1C(=O)C(=O)/C(=C(\O)c2ccc(F)cc2)C12C(=O)N(C)c1ccccc12 (stereo not given) do in these assays?
Dicer processing: 2.5

What do the screens show for `O=C(c1sc2ccccc2c1Cl)N1CCOCC1`?
Dicer processing: 0.17

Results for Cc1onc(-c2c(Cl)cccc2Cl)c1C(=O)NC(=S)N=S(C)(=O)c1ccccc1 (stereo not given) ?
Dicer processing: -0.24

How did CCN1C(=O)C2(/C(=C(/O)c3ccc4c(c3)CC(C)O4)C(=O)C(=O)N2CCCOC)c2ccccc21 (stereo not given) do in these assays?
Dicer processing: 2.9

What do the screens show for `CCOC(=O)c1oc2ccccc2c1CSc1ccccn1`?
Dicer processing: -0.38

Results for COc1ccc(C2CC(C(F)(F)F)n3ncc(C(=O)O)c3N2)cc1OC (stereo not given) ?
Dicer processing: 0.76

What do the screens show for `C=CCN1C(=O)C2(/C(=C(/O)c3ccc(Cl)cc3)C(=O)C(=O)N2CCCOC)c2ccccc21` (stereo not given)?
Dicer processing: 3.4*

How did COC(=O)c1ccc(C2Oc3c(OC)cccc3C3CC(c4ccccc4O)=NN32)cc1 (stereo not given) do in these assays?
Dicer processing: 1.4

Results for O=C(O)CCCc1ccc2ccc3cccc4ccc1c2c34 ?
Dicer processing: 4*

Results for N#C/C(=C\Nc1cc(C(F)(F)F)cc(C(F)(F)F)c1)S(=O)(=O)c1ccc(Cl)cc1 ?
Dicer processing: -2.8

How did Cn1c(-c2ccccc2)cnc1NCc1cccc(Br)c1 do in these assays?
Dicer processing: 4.4*

Results for CCOc1ccc(N2CCCn3c2nc2c3c(=O)n(CC(=O)O)c(=O)n2C)cc1 ?
Dicer processing: 0.38

Results for O=C(CC1CC(=O)Oc2ccccc21)Nc1nccs1 (stereo not given) ?
Dicer processing: 3.8*

Results for CCc1ccccc1NNC(=O)CCc1ccccc1 ?
Dicer processing: -0.71

How did CC1(c2ccncc2)NC(=O)NC1=O (stereo not given) do in these assays?
Dicer processing: 0.14

What do the screens show for `CSc1nc(COc2ccccc2Cl)nc(-c2cccs2)c1C#N`?
Dicer processing: -1.7

Results for O=C(O)c1cccc(N2C(=O)C3C4C=CC(CC4)C3C2=O)c1 (stereo not given) ?
Dicer processing: 2

Results for CCCCSc1nnc2c(n1)OC(CC)=Nc1ccccc1-2 ?
Dicer processing: -0.65

Results for Cc1c(-c2ccccc2)oc2ccccc2c1=O ?
Dicer processing: -0.55

How did NC(=O)c1ccc2c(c1)C1C3CCC(C3)C1C(c1ccccc1)N2 (stereo not given) do in these assays?
Dicer processing: 2.5

Results for O=C(CSc1ncnc2sc3c(c12)CCCC3)NCc1ccco1 ?
Dicer processing: 0.55

How did COC(=O)c1ccc(C)c2c1C1C=CCC1[C@@H](c1ccc(C(=O)O)cc1)N2 (stereo not given in full) do in these assays?
Dicer processing: -0.83

How did C=CCSc1nc2c(c(=O)n1CC)C1(CCCC1)Cc1ccccc1-2 do in these assays?
Dicer processing: -0.82

How did COc1ccc(-c2n[nH]c(C)c2-c2ccc(F)cc2)c(O)c1 do in these assays?
Dicer processing: 1.6

How did O=C(Oc1ccc2oc(=O)sc2c1)c1ccc(Br)cc1 do in these assays?
Dicer processing: -0.22

Results for CN(C)/C=C/C(=O)c1ccc(Cl)cc1 ?
Dicer processing: -0.38

How did Cn1c(=O)c2c(c3ccccc31)OC(=O)CC2c1ccccc1Cl (stereo not given) do in these assays?
Dicer processing: 2.3

What do the screens show for `CCn1c(SC)nc2c(c1=O)C1(CCCC1)Cc1ccccc1-2`?
Dicer processing: 0.48

What do the screens show for `COc1ccccc1C(=O)Oc1ccc2c(=O)c(Oc3ccccc3Br)coc2c1`?
Dicer processing: 2.2

How did O=C(Nc1nc(-c2ccccc2)cs1)C1CC1 do in these assays?
Dicer processing: 6.7

How did CCc1cccc(C)c1NC(=S)NCCC(=O)O do in these assays?
Dicer processing: -1

How did CN(C)/C=C(\C#N)S(=O)(=O)c1cccs1 do in these assays?
Dicer processing: -1.8

Results for CCn1c(SCC(=O)c2c[nH]c3ccccc23)nnc1-c1cccs1 ?
Dicer processing: 2.1

What do the screens show for `O=C1CC2(CCCC2)C(=O)N1c1ccc(S(=O)(=O)NCCNc2cccc(C(F)(F)F)n2)cc1Cl`?
Dicer processing: -0.52

How did Cc1ccc(C2(C)SCc3cc(C)c(C)cc3CS2)cc1 do in these assays?
Dicer processing: -1.1

What do the screens show for `COC(=O)C(CC(C)C)NC(=O)N1CCOCC1` (stereo not given)?
Dicer processing: -0.39

What do the screens show for `Cc1ccc(C(NC(=O)C(C)C)c2cc(Cl)c3cccnc3c2O)cc1` (stereo not given)?
Dicer processing: 1.7

Results for O=C(O)c1ccc(-n2nnnc2SCc2cccc(Br)c2)cc1 ?
Dicer processing: 4.9*

What do the screens show for `CC(=O)/C(N=Nc1ccc(F)cc1F)=C(\C)O`?
Dicer processing: -0.98

How did COc1cc(C2c3c(oc4ccc(C)cc4c3=O)C(=O)N2c2nccs2)ccc1O (stereo not given) do in these assays?
Dicer processing: 1.6

Results for CCOC(=O)c1sc(-c2ccccc2)nc1OCc1ccccc1Cl ?
Dicer processing: 0.3

Results for O=C(CN1C2=NCCCN2c2ccccc21)c1ccc2c(c1)OCO2 ?
Dicer processing: 0.97

What do the screens show for `CCC(C)NC(=O)CN1C(=O)c2ccccc2S1(=O)=O` (stereo not given)?
Dicer processing: 0.07

How did CN=C1SC(CC(=O)O)C(=O)N1C (stereo not given) do in these assays?
Dicer processing: 20*

How did O=C(O)CCCNC(=O)c1cccs1 do in these assays?
Dicer processing: 0.61

What do the screens show for `Cc1nnc(N2C(=O)C(O)=C(C(=O)c3ccco3)C2c2ccc(Cl)cc2)s1` (stereo not given)?
Dicer processing: 4.2*

Results for O=C(/C=C/c1ccccc1)NC(=S)Nc1cc(C(F)(F)F)cc(C(F)(F)F)c1 ?
Dicer processing: -0.04

What do the screens show for `c1ccc2c(c1)c1ccccc1c1nc(N3CCOCC3)nnc21`?
Dicer processing: -1.1

How did Cc1ncc(CCCCN(C)C)c2c1[nH]c1ccccc12 do in these assays?
Dicer processing: 7.7*

How did COc1ccc2nc(SCC(=O)Nc3ncc(Br)s3)[nH]c2c1 do in these assays?
Dicer processing: 0.68

Results for CCNc1nc(-c2ccccc2)cs1 ?
Dicer processing: 3.3*

Source: PubChem
